# Test results reported in PubChem BioAssay (NCATS).
# Several values for one entry are separate records, joined by “and”; a condition that tells them apart may be missing. Identical values can stand only once. Records with an inconclusive call do not appear. Activity calls are given as the source filed them. Unless noted, the call rests on the fitted dose curve; in most records, active means well fitted curve in the direction sought with a large enough effect; inconclusive means small, poorly fitted or top-dose-only effect, or another doubt; inactive means no such curve, though single readings can be large; an effect the other way counts as inactive or inconclusive.
# How the values were obtained:
# [1] = qHTS for Activators of Parkin Expression: LOPAC Validation Assay (NLuc Reporter) (AID 720572;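 further: 0% = DMSO and 100% = positive control compound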)
# Summary of the method: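 Cells harboring the Parkin-promoter coincidence reporter were treated for 24 h at seven concentrations. NLuc output was measured sequentially after the FLuc channel and scaled between DMSO and positive control values.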
# [2] = qHTS for Activators of Parkin Expression: LOPAC Validation Assay (FLuc Reporter) (AID 720573;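 further: 0% = DMSO and 100% = positive control compounds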)
# Summary of the method: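 FLuc signal from Parkin-promoter coincidence reporter neuronal cells, normalized to DMSO and positive control (100%). Cells (1,500/well) pre-incubated 24 h, then exposed to LOPAC compounds in 7-point dose response for 24 h at 37 C, 5% CO2.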
# [3] = qHTS assay for small molecule agonists of the antioxidant response element (ARE) signaling pathway measured by Nrf2-dependant transcriptional activity (AID 720636; active means well fitted curve in the direction sought with a large enough effect in the repeat runs; an effect the other way counts as inactive or inconclusive;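 further: HepG2 cells with an ARE-driven luciferase reporter; % of control where 0% means no effect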)
# Summary of the method: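 First, ARE-luc HepG2 cells attached for 6 hr at 37 C in 1% dialyzed FBS medium. Next, compound or DMSO was added and incubated 16 hr. Finally, ONE-Glo reagent was added and luminescence measured after 30 min.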
# [4] = qHTS assay for small molecule agonists of the antioxidant response element (ARE) signaling pathway measured by Nrf2-dependant transcriptional activity - cell viability counter screen (AID 720653; active means well fitted curve in the direction sought with a large enough effect in the repeat runs; an effect the other way counts as inactive or inconclusive; further: on the % scale 0 is the no-effect control and ±100 the full control effect); details: ARE-bla HepG2 viability, CellTiter-Glo ATP luminescence, 16 h; stronger effect = lower value
# Summary of the method: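 ARE-bla HepG2 cells (2,000/well) rested 5 hrs at 37C/5% CO2, then exposed to compounds in DMSO for 16 hrs. Viability was read in the same wells as intracellular ATP by luminescence, 30 min at room temperature after reagent addition.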
# [5] = molecular target: T1, Hexokinase-4 (Homo sapiens) + Glucokinase regulatory protein (Homo sapiens) (UniProt P35557+Q14397); test: qHTS assay for inhibitors of recombinant human GCK-GKRP interaction: Diaphorase-coupled assay (AID 743205)
# Summary of the method: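 A kinetic fluorescence read (Ex 525/Em 590 nm, every minute for 30 minutes) tracked resorufin from a G6PDH-diaphorase coupled GCK reaction. It contained 10 nM GST-GCK, 10 nM FLAG-GKRP, 5 mM glucose, 0.4 mM ATP in Hepes pH 7.6. Normalized to with/without-enzyme DMSO controls.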
# [6] = molecular target: T1, Hexokinase-4 (Homo sapiens) + Glucokinase regulatory protein (Homo sapiens); test: qHTS assay for inhibitors of recombinant human GCK-GKRP interaction: ADP-Glo assay (AID 743206);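 further: plate controls were DMSO plus enzyme for no effect and no enzyme for full effect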
# Summary of the method: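 Pin-transferred compounds meet a 15 nM GST-GCK/15 nM FLAG-GKRP/2 uM S6P mix (dispense concentrations). ATP is then added to 0.4 mM final with 5 mM glucose, and the reaction runs 60 min at room temperature. ADP is quantified luminescently.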
# [7] = molecular target: T1, Hexokinase-4 (Homo sapiens) + Glucokinase regulatory protein (Homo sapiens); test: qHTS assay for inhibitors of recombinant human GCK-GKRP interaction: HTRF assay (AID 743207);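 further: 0% = DMSO with GCK present and -100% = DMSO wells lacking GCK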
# Summary of the method: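 After 60 min equilibration at room temperature with anti-FLAG XL665 and anti-GST antibodies, FRET ratio (665/615 nm, excitation 320 nm) was read. Proteins: GST-GCK and FLAG-GKRP, each 5 nM, plus 2 uM S6P, pH 7.1 buffer; GCK-free wells define minimum signal.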
# [8] = qHTS Assay for Identifying Gametocytocidal Compounds (AID 743244);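 further: on the % scale 0 is the no-effect control and ±100 the full control effect; actives lower the fluorescent signal which means gametocytes are killed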; details: P. falciparum 3D7 stage III-V gametocytes, alamarBlue, 72 h; max response: stronger effect = lower value
# Summary of the method: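 In this qHTS viability screen, late-stage 3D7 gametocytes are incubated with compound for 72 h, then with alamarBlue for 24 h; reduced resorufin fluorescence marks killing.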
# [9] = qHTS assay for cell viability of HEK293 cells (AID 743288); details: ATP luminescence (CellTiter-Glo), 18 h; max response: stronger effect = lower value; further: on the % scale 0 is the no-effect control and ±100 the full control effect; nearly all actives have a fitted effect of over 50% in size
# Summary of the method: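 Readout is luciferase-coupled ATP content (CellTiter-Glo luminescence, 30 min room temperature) as a measure of metabolically competent cells. Parental HEK293 cells were plated 5 h or more before compound addition, then treated 18 h at 37 C.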
# [10] = qHTS assay for cell viability of the p53RE-bla HCT-116 cell line (AID 743292); further: on the % scale 0 is the no-effect control and ±100 the full control effect; nearly all actives have a fitted effect of over 55% in size
# Summary of the method: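 Quantitative high-throughput format: compounds in DMSO were pinned onto p53RE-bla HCT-116 cells (4,000/well) and incubated 16 h at 37 C. Total intracellular ATP, read by CellTiter-Glo luminescence, reflects viable cell number.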
# [11] = qHTS profiling of the MIPE4 collection as inhibitors of Plasmodium falciparum (3D7) proliferation (AID 743344; call rule not given here;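 further: scaled between DMSO vehicle wells and 0.29 µM artemisinin as full inhibition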); details: P. falciparum 3D7 in erythrocytes, SYBR Green DNA fluorescence, 72 h; at 28.5 µM (top of the series) unless noted
# Summary of the method: (§1)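 Parasite DNA was quantified by SYBR Green I fluorescence (ex 485, em 535 nm) after overnight lysis in saponin/Triton buffer at room temperature. Cultures at 0.3% parasitemia and 2.5% hematocrit were first exposed to compound for 72 h at 37 C; signals were normalised to artemisinin (0.29 uM) and vehicle wells.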
# [12] = qHTS profiling of the MIPE4 collection as inhibitors of Plasmodium falciparum (DD2) proliferation (Rep 2) (AID 743346; call rule not given here); details: P. falciparum Dd2 in erythrocytes, SYBR Green DNA, 72 h; at 28.5 µM (top of the series) unless noted
# Summary of the method: as §1
# [13] = qHTS profiling of the MIPE4 collection as inhibitors of Plasmodium falciparum (HB3) proliferation (AID 743347; call rule not given here;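 further: plate controls were DMSO vehicle wells for no effect and artemisinin wells for full effect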); details: P. falciparum HB3 in erythrocytes, SYBR Green DNA, 72 h; at 28.5 µM (top of the series) unless noted
# Summary of the method: as §1
# [14] = qHTS profiling for inhibitors of Plasmodium falciparum (DD2) proliferation (AID 743323; call rule not given here); details: lower = more inhibition; at 28.7 µM (top of the series) unless noted
# Summary of the method: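 P. falciparum Dd2-infected erythrocytes (0.3% parasitemia, 2.5% hematocrit) exposed 72 h at 37 C, 5% CO2. Lysis with SYBR Green, overnight at room temperature, fluorescence 485/535 nm; normalized to 0.29 uM artemisinin and DMSO.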
# [15] = qHTS profiling for inhibitors of Plasmodium falciparum (HB3) proliferation (AID 743324); details: Plasmodium falciparum HB3 blood-stage proliferation; at 28.7 µM (top of the series) unless noted;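 further: 100% = DMSO vehicle wells and 0% = artemisinin-treated control wells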
# Summary of the method: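 SYBR Green fluorescence (485 ex/535 em) of lysed cultures, incubated overnight at room temperature in the dark, quantifies parasite DNA. Infected erythrocytes at 0.3% parasitemia and 2.5% hematocrit were exposed 72 h; values normalized to DMSO and 0.29 uM artemisinin controls.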
# [16] = qHTS profiling of the MIPE4 collection as inhibitors of Plasmodium falciparum (DD2) proliferation (AID 743345; call rule not given here); details: P. falciparum Dd2 in erythrocytes, SYBR Green DNA, 72 h; at 28.5 µM (top of the series) unless noted
# Summary of the method: as §1
# [17] = Cell Proliferation Assay Versus the ED40515 IL2 Dependent ATL cell lines (AID 1053195; calls by dose curve); details: ED40515 IL2-dependent ATL cells
# Summary of the method: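 CellTiter-Glo luminescence (15 min, RT) measured viability after 48 hours at 37C; cells were ED40515 +IL2, 1000/well, in phenol red-free RPMI with 5% FBS. Controls: DMSO and 9.2 uM bortezomib.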
# [18] = qHTS profiling for inhibitors of Plasmodium falciparum (3D7) proliferation (AID 743322);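 further: infected erythrocytes exposed to compound for 72 h before lysis; 100% = DMSO vehicle wells and 0% = 0.29 µM artemisinin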; details: P. falciparum 3D7 proliferation; at 28.7 µM (top of the series) unless noted
# Summary of the method: as §1
# [19] = Cell Proliferation Assay Versus the ED40515 IL2 Independent ATL cell lines (AID 1053194; calls by dose curve); details: ED40515 IL2-independent ATL cells
# Summary of the method: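 CellTiter-Glo luminescence, read after 15 min at RT, gave viability of IL-2-free ED40515 cells (1000/well, RPMI plus 5% FBS) following 48 h drug exposure at 37C. Control wells held DMSO or 9.2 uM bortezomib.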
# T1 sequence (P35557 whole entry, looked up): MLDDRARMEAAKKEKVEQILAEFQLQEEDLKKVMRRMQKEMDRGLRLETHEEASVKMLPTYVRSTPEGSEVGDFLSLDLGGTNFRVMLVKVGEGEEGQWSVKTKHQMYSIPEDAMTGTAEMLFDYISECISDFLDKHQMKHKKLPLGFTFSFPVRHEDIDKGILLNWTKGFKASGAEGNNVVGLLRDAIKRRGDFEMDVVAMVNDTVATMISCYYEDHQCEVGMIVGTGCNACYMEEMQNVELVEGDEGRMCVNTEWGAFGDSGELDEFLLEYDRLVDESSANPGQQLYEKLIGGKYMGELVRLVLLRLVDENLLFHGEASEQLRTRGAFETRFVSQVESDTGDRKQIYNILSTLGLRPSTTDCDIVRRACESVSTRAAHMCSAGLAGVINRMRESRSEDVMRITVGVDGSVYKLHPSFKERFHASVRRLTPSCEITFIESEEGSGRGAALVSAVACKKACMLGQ
# T1 sequence (Q14397 whole entry, looked up): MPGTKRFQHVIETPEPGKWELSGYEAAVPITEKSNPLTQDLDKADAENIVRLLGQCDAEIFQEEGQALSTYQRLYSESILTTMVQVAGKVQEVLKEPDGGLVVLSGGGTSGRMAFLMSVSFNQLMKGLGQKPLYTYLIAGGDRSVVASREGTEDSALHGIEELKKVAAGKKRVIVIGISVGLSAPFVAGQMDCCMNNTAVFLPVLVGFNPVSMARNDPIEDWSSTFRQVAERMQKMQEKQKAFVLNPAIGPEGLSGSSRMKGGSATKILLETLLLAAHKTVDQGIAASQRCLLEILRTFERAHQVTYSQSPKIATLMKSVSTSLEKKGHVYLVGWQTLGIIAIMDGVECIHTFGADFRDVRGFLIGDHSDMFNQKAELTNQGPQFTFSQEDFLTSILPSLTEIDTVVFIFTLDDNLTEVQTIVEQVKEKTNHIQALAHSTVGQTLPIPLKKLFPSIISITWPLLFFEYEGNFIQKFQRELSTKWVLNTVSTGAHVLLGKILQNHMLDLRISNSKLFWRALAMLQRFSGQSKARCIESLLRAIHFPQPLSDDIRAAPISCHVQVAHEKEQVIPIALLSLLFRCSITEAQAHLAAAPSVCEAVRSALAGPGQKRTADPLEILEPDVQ
smiles,measurement,setting,value
Cc1[nH]c(=O)c(C#N)cc1-c1ccncc1,Potency,[1],inactive
same,outcome,[2],inactive
same,outcome,[3],inactive
same,max response,[4],11.3% (inactive)
same,outcome,[5],inactive
same,outcome,[6],inactive
same,outcome,[7],inactive
same,max response,[8],-5.95% (inactive) and 11% (inactive) and 13.2% (inactive)
same,max response,[9],7.32% (inactive)
same,Potency,[10],inactive
same,"parasite growth, % of DMSO control",[11],15.2%
same,"parasite growth, % of control (lower = inhibition)",[12],36.4%
same,"growth, % of control",[13],9.94%
O=NN(CCCl)C(=O)NCCCl,Potency,[1],inactive
same,outcome,[2],inactive
same,outcome,[3],inactive
same,max response,[4],-0.208% (inactive)
same,outcome,[5],inactive
same,outcome,[6],inactive
same,outcome,[7],inactive
same,max response,[8],10.6% (inactive) and 5.39% (inactive)
same,max response,[9],-8.57% (inactive)
same,Potency,[10],inactive
COc1cc2c(cc1OC)CN(CCc1ccc(NC(=O)c3cccc4c(=O)c5cccc(OC)c5[nH]c34)cc1)CC2,"activity, percent of control",[14],0.466%
same,"remaining proliferation (% of control), lower = more inhibition",[15],-0.901%
same,"parasite growth remaining, % of DMSO control (lower = more inhibition)",[16],7.47%
same,"parasite growth, % of control (lower = inhibition)",[12],10%
same,"growth, % of control",[13],4.23%
same,Potency,[17],16.6 µM (active)
COc1ccc(-c2ccc3c(N4CCOC[C@H]4C)nc(N4CCOC[C@H]4C)nc3n2)cc1CO,remaining parasite growth % (stronger effect = lower value),[18],15.5%
same,"activity, percent of control",[14],19.8%
same,"remaining proliferation (% of control), lower = more inhibition",[15],10.7%
same,"parasite growth remaining, % of DMSO control (lower = more inhibition)",[16],9.32%
same,"parasite growth, % of control (lower = inhibition)",[12],13.1%
same,"growth, % of control",[13],7.68%
same,Potency,[19],0.0083 µM (active)
